Bioassay records (PubChem BioAssay)
Rows were chosen to be rich in hits. Some 4.1% of all compounds tested hit in one or more screens of this group.
DAX1 inh-1 = blocks DAX1 repression of SF-1 activated StAR promoter; HEK293T StAR-luciferase reporter, SF-1/DAX-1 repression relief; inhibition, % at 6.8 µM; 370,000 tested, 1.1% active; AID 652010;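 active = inhibition above the mean over all tested compounds plus 3 SD, cut at about 3.6% in these data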;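 also: 0% = DAX-1 cells with DMSO and 100% = cells lacking DAX-1 with DMSO; higher inhibition means more luminescence from relief of DAX-1 repression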
hcDAF-12 act = activates DAF-12 receptor from parasite H. contortus; activation, % at 6.8 µM; 370,000 tested, 1.4% active; AID 652067; HEK293 hcDAF-12 lit1-tk-luc reporter, luminescence; 0% DMSO, 100% Δ7-dafachronic acid;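 active = activation above the mean of all tested compounds plus 3 SD, cut at about 5.5% in these data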;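 also: 100% = response to 3 µM Δ7-dafachronic acid high control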
hgDAF-12 ag = activates the H. glycines DAF-12 receptor ligand-binding domain | activation, % at 6.8 µM | 370,000 tested, 1.8% active | HEK293 GAL4-hgDAF12 UAS-luciferase reporter, agonist luminescence; normalized to butyrate control;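 active = activation above a cutoff set at the mean of all screened compounds plus 3 SD, cut at about 10% in these data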;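 also: 0% = DMSO wells and 100% = sodium butyrate wells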
ssDAF-12 act = S. stercoralis DAF-12 activation, primary screen. HEK293 ssDAF-12/GRIP1 lit1-tk-luc reporter, luminescence; % of 3 µM dafachronic acid response. AID 652126. activation, % at 6.8 µM. 370,000 tested, 1% active;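 active = activation above the mean over all tested compounds plus 3 SD, cut at about 0.9% in these data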;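 also: 0% = DMSO-only wells and 100% = 3 µM delta7-dafachronic acid wells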
DAX1 inh-2 = inhibitors of human orphan nuclear receptor DAX1 (NR0B1); HEK293 Gal4-DAX1 luciferase reporter, luminescence; inhibition, % at 6.75 µM; 340,000 tested, 0.99% active;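 active = inhibition above the mean over all tested compounds plus 3 SD, cut at about 4.2% in these data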;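 also: 0% = DAX1-transfected cells with DMSO and 100% = empty-vector control cells with DMSO; inhibition shows as a rise in luminescence from relieved DAX1 repression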
Target sequence (P51843 207-470 limits assumed): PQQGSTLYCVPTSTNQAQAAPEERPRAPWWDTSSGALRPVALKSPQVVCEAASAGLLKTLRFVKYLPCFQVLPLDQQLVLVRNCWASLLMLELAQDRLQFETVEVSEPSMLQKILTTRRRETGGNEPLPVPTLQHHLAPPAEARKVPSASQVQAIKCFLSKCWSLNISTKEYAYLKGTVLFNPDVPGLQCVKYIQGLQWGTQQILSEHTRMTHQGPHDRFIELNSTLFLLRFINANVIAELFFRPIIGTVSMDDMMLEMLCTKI
LXR ag = LXR-beta agonism as hcDAF-12 counter-screen; shares compounds with hcDAF-12 act; HEK293 Gal4-LXR tk-luc reporter, luminescence, 24 h; normalized: DMSO 0%, positive control 100%; activation, % at 6.8 µM; 3,400 tested, under 10 active;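 active = mean percent activation of the reporter above a cutoff set as the average over tested compounds plus their standard deviation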
hcDAF12 conf = confirmation of H. contortus DAF-12 agonists. shares compounds with hcDAF-12 act. HEK293 hcDAF-12 lit1-tk-luc reporter, luminescence; % of Δ7-dafachronic acid response. activation, % at 6.8 µM. 3,400 tested, 61% active. AID 743032;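 active = mean activation across triplicate tests above the threshold derived from the earlier primary screen, cut at about 5.5% in these data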;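 also: 0% = DMSO only wells and 100% = 3 µM Δ7-dafachronic acid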
* = called active by the depositor; · = no result shown.

SMILES	DAX1 inh-1	hcDAF-12 act	hgDAF-12 ag	ssDAF-12 act	DAX1 inh-2	LXR ag	hcDAF12 conf
COc1ccc2nc(SCC(=O)NC(C)(C)C)[nH]c2c1	1	0	5	-1	-1	·	·
CN1/C(=C/C(=O)C2CCC2)Sc2ccccc21	3	8.1*	12*	0	0	0	4
CCc1ccc(N2Cc3ccccc3C2)cc1	3	6.9*	29*	1	3	1	7.7*
Cc1cc(N)n(-c2nc3ccccc3s2)n1	3.6*	7.8*	11*	1.9*	5.2*	1	9.6*
O=C(Nc1ccccn1)c1cc(-c2ccc(Cl)s2)nc2ccccc12	-2	0	2	-1	-1	·	·
O=C(Nc1ccc2ccccc2c1)c1ccccc1[N+](=O)[O-]	2	7.9*	10	1	4	0	4
Cc1ccccc1N(CC(=O)N/N=C/c1ccc(Cl)cc1)C(=O)c1ccccc1	0	-1	0	-1	0	·	·
O=C1CNC(=S)N1c1nc2ccccc2s1	1	6.8*	5	0	1	0	8.0*
O=C(Nc1ccc(F)cc1)c1nsc(Cl)c1Cl	2	9.7*	11*	2.8*	3	1	11*
O=C(N/N=C/c1c[nH]c2ccccc12)c1sc2ccccc2c1Cl	0	9.1*	7	0	1	0	4
COc1ccc(NC(=O)Nc2ccc3[nH]ccc3c2)cc1	3	3	8	0	·	·	·
O=C(Nc1ccc2nccnc2c1)c1cnccn1	2	6.7*	5	-1	2	0	2
Cc1ccc(-c2nc(-c3ccccc3)no2)cc1	3.9*	6.8*	13*	0	2	1	8.5*
[O-][n+]1c2ccccc2c2n1CCCN=C2c1ccc(Cl)cc1	2	8.0*	3	1	2	0	8.6*
COC(=O)[C@]12C[C@H](CC(=O)NCc3ccc(OC)c(OC)c3)C(=O)N(Cc3ccc4c(c3)OCO4)C1=C[C@H](COCc1ccccc1)O[C@@H]2C	-1	-1	-2	-1	·	·	·
C/C(=N\NC(=O)C1CCCC1)c1ccc(Cl)c(Cl)c1	1	2	2	-1	1	·	·
O=C(Nc1cc2c(ccc3ccccc32)oc1=O)C1CCCCC1	0	7.3*	-1	0	0	0	1
COc1ccc(Cl)cc1NC(=O)c1cc(C2CC2)on1	·	7.6*	3	-1	·	0	5
COc1ccc(-c2ccc3c(n2)CCCN3S(=O)(=O)c2ccc(C(F)(F)F)cc2)cc1	1	3	3	-1	·	·	·
O=C(COC(=O)c1nc(Cl)ccc1Cl)Nc1ccc(Cl)cc1	0	1	0	-1	0	·	·
CN(C)c1ccc(C2Nc3cccc4cccc(c34)N2)cc1	1	8.4*	4	1.6*	-1	0	8.3*
CC(C)c1ccc(NC(=O)O[C@@H]2CC[C@@]34CCCN3C(=O)CCC[C@H]4C2)cc1	·	-2	1	-2	·	·	·
O=C1c2cccc3cccc(c23)C(=O)N1CCc1ccccc1	2	14*	8	2.1*	1	1	9.4*
CN1/C(=C\C(=O)c2cccc([N+](=O)[O-])c2)Sc2ccccc21	1	7.7*	13*	0	0	1	5.9*
CC(=O)Nc1ccc(S(=O)(=O)Nc2nc3ccccc3s2)cc1	0	1	3	-1	-1	·	·
SMILES	DAX1 inh-1	hcDAF-12 act	hgDAF-12 ag	ssDAF-12 act	DAX1 inh-2	LXR ag	hcDAF12 conf
CC1=NN(C(=O)c2nn(C)cc2Br)C(O)(C(F)(F)F)C1 (configuration not stated)	2	8.9*	10	0	0	0	0
O=C(CSc1nnc(-c2ccco2)n1-c1ccc(Cl)cc1)Nc1cccc2ccccc12	0	-1	-3	-1	·	·	·
Cc1ccccc1-c1ccc(C(=O)Nc2cccc(F)c2)o1	0	7.3*	8	0	2	0	5.7*
O=C(N[C@H](Cc1ccccc1)C(=O)NCC1CCCCC1)[C@H]1O[C@@H](n2ccc(=O)[nH]c2=O)[C@H](O)[C@@H]1O	1	0	-1	0	·	·	·
COc1cccc(-c2nc(-c3ccccc3)no2)c1	3.8*	9.4*	19*	2.0*	4	2	15*
O=C(O)C1C2C=CC(C2)C1C(=O)NCc1ccco1 (configuration not stated)	0	-1	2	-1	-1	·	·
CCn1c(=N)n(CC(=O)c2ccc(Cl)c(Cl)c2)c2ccccc21	1	9.5*	8	1	2	1	5.8*
COC(=O)c1cc2c(c3c4cc(OC)ccc4n(S(=O)(=O)c4ccc(OC)cc4)c13)C(=O)N(Cc1ccccc1)C2	0	0	1	-1	·	·	·
CC(CCN1CCC(C(O)(c2ccccc2)c2ccccc2)CC1)Oc1cccc(F)c1 (configuration not stated)	0	11*	1	0	·	0	2
O=C(Nc1ccc2ccccc2c1)c1ccccc1O	0	7.8*	9	1.0*	-2	2	20*
Fc1ccc(F)c(C2=NNC(=Nc3ccccc3F)SC2)c1	3	8.6*	13*	2.7*	3	1	8.1*
CN1CCN(C(=O)Nc2ccccc2CC[N+](=O)[O-])CC1	1	13*	-1	0	0	0	4
COc1ccccc1/C=C/C(=O)N1CCC(c2ccccc2)C1 (configuration not stated)	1	6.7*	12*	1.0*	1	0	4
O=C(CSc1nnc(-c2ccccc2O)o1)N1CCOCC1	1	11*	6	1	2	0	2
C[C@@H]1CCN(C2CC2)S(=O)(=O)c2ccc(N3CC[C@H](N(C)C)C3)cc2O1	-2	-3	1	-1	·	·	·
CN(C)c1ccc(N=Nc2ccccc2Br)cc1	3	20*	12*	1.6*	0	2	19*
O=C(Nc1ccccc1)N1CCC(=S)Nc2ccccc21	0	1	-2	-2	-1	·	·
O=C(NCCc1c[nH]c2ccccc12)c1cnccn1	0	6.7*	3	3.4*	0	0	4
COCCNC(=O)C1(C)CCN(C(=O)c2cc(C)nn2C(C)(C)C)C1 (configuration not stated)	0	-1	-2	-1	·	·	·
